# Structures can show the parent of a compound that is named as a salt.
# What was measured:
# Conditions in all cases: compound concentration in added solution (µM; 5 µl added to 20 µl cells): 10; 18 h
# A431 [1] = assay: LBPA endosome anti-LBPA integrated intensity (sum per cell), Z-score; higher = more LBPA staining
# Outline: (§1)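 Four 20× images per well were taken of HeLa MZ or A431 cells that had been seeded at 3,500 per well in 20 µl onto 5 µl of 10 µM compound solution in duplicate 384-well imaging plates. Before imaging, cells were incubated 18 h, fixed in 4% PFA and stained with 6C4 anti-LBPA antibody, filipin, propidium iodide and CellTracker green. Values are Z-scores normalised in AcuityXpress from MetaXpress-derived per-cell integrated LBPA or filipin intensity, either whole-cell or within LBPA endosomes.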
# HeLa MZ [2] = assay: as above
# Outline: as §1
# A431 [3] = assay: whole-cell filipin (free cholesterol) integrated intensity, Z-score; higher = more cholesterol staining
# Outline: as §1
# HeLa MZ [4] = assay: as above
# Outline: as §1
# A431 [5] = assay: filipin (cholesterol) integrated intensity within LBPA endosomes, Z-score; higher = more cholesterol in LBPA endosomes
# Outline: as §1
# HeLa MZ [6] = assay: as above
# Outline: as §1
SMILES,LBPA endosome anti-LBPA integrated intensity (z-score) (A431 [1]),LBPA endosome anti-LBPA integrated intensity (z-score) (HeLa MZ [2]),whole-cell filipin (z-score) (A431 [3]),whole-cell filipin (z-score) (HeLa MZ [4]),filipin (z-score) (A431 [5]),filipin (z-score) (HeLa MZ [6])
CN1[C@@H]2CC[C@H]1C[C@@H](OC(=O)C(CO)c1ccccc1)C2 (stereo partly drawn) [Atropine sulfate monohydrate],-0.568,-0.87,-0.533,-0.945,-0.5,-0.345
CC(C)C[C@H]1C(=O)N2CCC[C@H]2[C@]2(O)O[C@](NC(=O)[C@@H]3C=C4c5cccc6[nH]c(Br)c(c56)C[C@H]4N(C)C3)(C(C)C)C(=O)N12 [Bromocryptine mesylate],0.99,2.32,1.54,0.742,0.487,0.695
O=C(NCNC(=O)NC1C(=O)NC(=O)N1CO)NC1C(=O)NC(=O)N1CO (stereo not drawn) [Imidurea],-0.433,0.0233,-0.35,-0.63,-0.459,-0.511
NCCC(O)C(=O)NC1CC(N)C(OC2OC(CN)C(O)[C@H](O)[C@@H]2N)[C@H](OC2O[C@H](CO)[C@@H](O)[C@@H]2O)[C@@H]1O (stereo partly drawn) [Butirosin disulfate salt],-0.571,-0.99,-0.257,0.609,-0.399,-0.239
CC(C)N(CCC(C(N)=O)(c1ccccc1)c1ccccn1)C(C)C (stereo not drawn) [Disopyramide],-0.423,0.142,-0.822,-0.537,-0.461,-0.294
CC(C)c1c(CN(C)C(C)Cc2ccccc2)n(C)n(-c2ccccc2)c1=O (stereo not drawn) [Famprofazone],-0.355,-0.241,-0.228,-0.336,-0.4,-0.445
c1ccc2nc(N3CCNCC3)ccc2c1 [Quipazine dimaleate salt],-0.64,0.00535,-0.594,-0.241,-0.575,-0.45
CN1[C@@H]2CC[C@H]1C[C@@H](OC(=O)[C@H](CO)c1ccccc1)C2 [Hyoscyamine (L)],-0.717,-1.24,-0.954,-0.599,-0.664,-0.33
COc1ccc(OC)c(C(O)C(C)N)c1 (stereo not drawn) [Methoxamine hydrochloride],-0.442,0.415,-0.614,-0.834,-0.515,-0.513
O=c1c2ccccc2[se]n1-c1ccccc1 [Ebselen],-0.435,-0.608,-0.31,-0.0059,-0.372,-0.243
CCCCCC[C@H]1C(=O)O[C@H](C)[C@H](NC(=O)c2cccc(NC=O)c2O)C(=O)O[C@@H](C)[C@@H]1OC(=O)CC(C)C [Antimycin A],-0.868,-0.65,-0.217,-0.804,-0.854,-0.994
"CNCC(O)c1ccc(O)cc1 (racemic) [(+,-)-Synephrine]",-0.271,-0.444,0.673,-0.00115,-0.481,-0.576
C[C@@H]1CC[C@H]2[C@@H](C)C(=O)O[C@@H]3O[C@@]4(C)CC[C@@H]1[C@]32OO4 [Artemisinin],-0.479,0.63,-0.6,0.161,-0.503,-0.315
COP(=O)(OC)C(O)C(Cl)(Cl)Cl (stereo not drawn) [Trichlorfon],-0.479,-0.711,-1.16,-1.48,-0.56,-0.592
CCN[C@@H](C)Cc1cccc(C(F)(F)F)c1 [Dexfenfluramine hydrochloride],-0.18,-0.965,-0.95,-0.721,-0.444,-0.703
CCC(C)C1O[C@]2(C=C[C@@H]1C)C[C@@H]1CC(C/C=C(\C)[C@@H](OC3C[C@H](OC)[C@@H](OC4C[C@H](OC)[C@@H](O)[C@H](C)O4)[C@H](C)O3)[C@@H](C)/C=C/C=C3\COC4[C@H](O)C(C)=CC(C(=O)O1)[C@]34O)O2 (stereo partly drawn) [Avermectin B1a],-0.178,0.136,-0.0649,0.727,-0.285,-0.0937
CCCC(C)(COC(N)=O)COC(=O)NC(C)C (stereo not drawn) [Carisoprodol],-0.659,-0.835,-0.863,-0.798,-0.607,-0.604
C[N+]1(C)[C@@H]2CC[C@H]1C[C@@H](OC(=O)C(CO)c1ccccc1)C2 (stereo partly drawn) [Methylatropine nitrate],-0.382,0.224,-0.241,0.542,-0.375,-0.173
COc1cc2c(cc1OC)C(C)NCC2 (stereo not drawn),-0.47,0.672,-0.808,-0.327,-0.528,-0.121
CCNC1(c2cccs2)CCCCC1=O (stereo not drawn) [Tiletamine hydrochloride],-0.499,-0.0498,-0.0108,-0.435,-0.475,-0.463
COc1ccc(Cc2nccc3cc(OC)c(OC)cc23)cc1OC [Papaverine hydrochloride],-0.662,0.0558,-0.685,-0.814,-0.607,-0.356
CO[C@]12C[C@@H](COC(=O)c3cncc(Br)c3)CN(C)[C@@H]1Cc1cn(C)c3cccc2c13 [Nicergoline],3.54,1.32,3.37,-0.0724,3.09,0.446

SMILES,LBPA endosome anti-LBPA integrated intensity (z-score) (A431 [1]),LBPA endosome anti-LBPA integrated intensity (z-score) (HeLa MZ [2]),whole-cell filipin (z-score) (A431 [3]),whole-cell filipin (z-score) (HeLa MZ [4]),filipin (z-score) (A431 [5]),filipin (z-score) (HeLa MZ [6])
CNC(C)(C)Cc1ccccc1 [Mephentermine hemisulfate],-0.473,-0.965,-0.48,-0.125,-0.471,-0.403
C1CCc2nnnn2CC1 [Pentylenetetrazole],-0.641,-1.19,-0.85,-0.876,-0.452,-0.614
O=P1(NCCCl)OCCCN1CCCl (stereo not drawn) [Ifosfamide],-0.43,-0.294,0.0112,-0.489,-0.396,-0.611
CC(Cc1ccc(O)cc1)NCC(O)c1cc(O)cc(O)c1 (stereo not drawn) [Fenoterol hydrobromide],-0.386,0.00712,-0.429,-0.631,-0.574,-0.584
c1ccc2c(c1)OCC(C1=NCCN1)O2 (stereo not drawn) [Idazoxan hydrochloride],-0.313,0.376,-0.115,-0.982,-0.462,-0.278
"CC(=O)OCC1=C(C(=O)O)N2C(=O)[C@@H](N)[C@H]2SC1 [Cephalosporanic acid, 7-amino]",-0.605,-1.08,-0.806,-0.877,-0.581,-0.604
CCN(C)C(=O)Oc1cccc([C@H](C)N(C)C)c1 [Rivastigmine],-0.438,-0.457,0.162,1.82,-0.375,-0.164
CC(O)(CS(=O)(=O)c1ccc(F)cc1)C(=O)Nc1ccc(C#N)c(C(F)(F)F)c1 (stereo not drawn) [Bicalutamide],-0.376,-0.104,-0.0253,0.26,-0.405,-0.188
C#C[C@]1(O)CC[C@H]2[C@@H]3CCC4=CC(=O)CC[C@]4(C)[C@H]3CC[C@@]21C [Ethisterone],-0.369,-0.214,-0.635,-1.08,-0.449,-0.685
CCCN1C[C@H](CSC)C[C@@H]2c3cccc4[nH]cc(c34)C[C@H]21 [Pergolide mesylate],2.35,1.89,-0.261,-0.788,0.495,0.499
Oc1cc(Cl)ccc1Oc1ccc(Cl)cc1Cl [Triclosan],-0.463,0.177,-0.0345,3.99,-0.336,-0.129
O=[N+]([O-])O[C@@H]1CO[C@H]2[C@@H]1OC[C@@H]2O [Isosorbide mononitrate],-0.416,-0.118,0.0855,-0.408,-0.35,-0.464
"CCC1(c2ccc(N)cc2)CCC(=O)NC1=O (stereo not drawn) [Glutethimide, para-amino]",-0.66,-1.41,-1.07,-1,-0.544,-0.691
C=C1C[C@@H]2[C@H](CC[C@]3(C)C(=O)CC[C@@H]23)[C@@]2(C)C=CC(=O)C=C12 [Exemestane],-0.59,0.401,-0.0622,-0.2,-0.537,-0.552
C[C@]12CC[C@@H](O)C[C@H]1CC[C@@H]1[C@@H]2CC[C@]2(C)C(=O)CC[C@@H]12 [3-alpha-Hydroxy-5-beta-androstan-17-one],-0.153,1.16,0.209,0.519,-0.175,-0.161
NCC1(CC(=O)O)CCCCC1 [Gabapentin],-0.54,-0.377,-0.349,-0.476,-0.52,-0.627
O[C@@H]1CCCC[C@H]1N1CCC(c2ccccc2)CC1 [L(-)-vesamicol hydrochloride],-0.173,1.21,0.21,0.285,-0.268,-0.0101
COc1cccc(C2(O)CCCCC2CN(C)C)c1 (stereo not drawn) [Tramadol hydrochloride],-0.437,0.543,-0.062,-0.487,-0.403,-0.176
CC1OC(OC2/C=C/C=C/C=C/C=C/CC/C=C/C=C/[C@H](C)[C@@H](O)[C@@H](C)[C@H](C)OC(=O)CC(O)CC(O)CC(O)CCC(O)C(O)C[C@]3(O)CC(O)C(C(=O)O)C(C2)O3)C(O)C(N)C1O (stereo partly drawn) [Nystatine],-0.00963,0.129,0.146,0.0497,-0.136,-0.223
C#C[C@]1(O)CC[C@H]2[C@@H]3CCC4=CC(=O)CCC4=C3C=C[C@@]21CC [Gestrinone],-0.489,-0.347,0.15,0.634,-0.436,-0.437
CCC(=O)O[C@H]1CC[C@H]2[C@@H]3CCC4=CC(=O)CC[C@]4(C)[C@H]3CC[C@]12C [Testosterone propionate],-0.618,-0.712,-0.907,-0.813,-0.502,-0.546

# Source: the supplement of paper PMC6607015
